# Laboratory results as given in PubChem BioAssay (NCATS).
# The source made the active and inactive calls. Calls come from the whole dose curve.
# Assay: qHTS drug screen for cell cycle checkpoint inhibitors in PARPi-resistant BRCA-mutant ovarian cancer cell lines. (AID 1963452)
# Settings: PEO1/OlaR viability, CellTiter-Glo luminescence, 96 h, stronger effect = lower value
# Source text: Women's Malignancies Branch, Center for Cancer Research (CCR),
# National Cancer Institute (NCI), National Institutes of Health (NIH), Bethesda, MD
# Poly (ADP-ribose) polymerase inhibitors (PARPis) have changed the treatment paradigm in breast cancer gene (BRCA) - mutant high-grade serous ovarian carcinoma (HGSC). However, most patients eventually develop resistance to PARPis, highlighting an unmet need for improved therapeutic strategies. Using high-throughput drug screens, we identified ataxia telangiectasia and rad3-related protein/checkpoint kinase 1 (CHK1) pathway inhibitors as cytotoxic and further validated the activity of the CHK1 inhibitor (CHK1i) prexasertib in PARPi-sensitive and -resistant BRCA-mutant HGSC cells and xenograft mouse models. CHK1i monotherapy induced DNA damage, apoptosis, and tumor size reduction. We then conducted a phase 2 study (NCT02203513) of prexasertib in patients with BRCA-mutant HGSC. The treatment was well tolerated but yielded an objective response rate of 6% (1 of 17; one partial response) in patients with previous PARPi treatment. […] BRCA reversion mutation in previously PARPi-treated BRCA-mutant patients was not associated with resistance to CHK1i.
# Among others, 1082 oncology drugs, both approved and investigational, were prioritized based on their status in clinical trial development. […] Drugs with average Z-AUC values less than -1.0 in all three cell lines were classified as "hits" resulting in 151 oncology drug hits. The screen also confirmed cross-resistance between olaparib and other PARPis (rucaparib, niraparib, and talazoparib) in PARPi-resistant PEO1/OlaR and PEO4.
# [1] G. L. Lin, K. M. Wilson, M. Ceribelli, B. Z. Stanton, P. J. Woo, S. Kreimer, E. Y. Qin, X. Zhang, J. Lennon, S. Nagaraja, P. J. Morris, M. Quezada, S. M. Gillespie, D. Y. Duveau, A. M. Michalowski, P. Shinn, R. Guha, M. Ferrer, C. Klumpp-Thomas, S. Michael, C. McKnight, P. Minhas, Z. Itkin, E. H. Raabe, L. Chen, R. Ghanem, A. C. Geraghty, L. Ni, K. I. Andreasson, N. A. Vitanza, K. E.Warren, C. J. Thomas, M. Monje, Therapeutic strategies for diffuse midline glioma from high-throughput combination drug screening. Sci. Transl. Med. 11, (2019).
# [2] T. M. Yamamoto, A. McMellen, Z. L. Watson, J. Aguilera, R. Ferguson, E. Nurmemmedov, T. Thakar, G. L. Moldovan, H. Kim, D. M. Cittelly, A. M. Joglar, E. P. Brennecke, H. Wilson, K. Behbakht, M. J. Sikora, B. G. Bitler, Activation of Wnt signaling promotes olaparib resistant ovarian cancer. Mol. Carcinog. 58, 1770 - 1782 (2019).
# PROTOCOL TABLE (as described by Inglese J, Shamu CE and Guy RK. 2007)
# SEQUENCE No. (e.g., 1, 2, 3, etc.); […] (e.g., Cells, Incubation, Reagent, etc.); VALUE; DESCRIPTION.
# 1; Compounds; 20nL; 1536-well white tissue culture-treated plates.
# 2; Cells; 5 uL; PEO1, PEO4, and PEO1/OlaR cells at 600 cells per well.
# 3; Incubation; 96 hr; 37C, 95% humidity, 5% CO2.
# 4; Reagent; 3 uL; CellTiter-Glo (Promega).
# 5; Incubation; 15 min; room temperature.
# 6; Detection; Luminescence, PHERAstar (BMG Labtech) plate reader.
# NOTES (numbers refer to Sequence numbers above)
# 1. MIPE 5.0 compounds were acoustically dispensed by Echo Acoustic Liquid Handler (Beckman Coulter Life Sciences). Each compound was plated at an 11-point concentration range with 1:3 dilution. Bortezomib, a proteasome inhibitor (final concentration, 20 uM), was used as a positive.
# 2. PEO1, PEO4, and PEO1/OlaR were trypsinized and dispensed in 5 uLof growth medium using a Multidrop Combi dispenser at a density of 600 cells per well to allow compounds to be present during the exponential growth phase.
# 3. Plates were incubated for 96 hours at standard incubator conditions and covered by a stainless steel gasketed lid to prevent evaporation.
# 4. Three microliters of CellTiter-Glo (Promega) were added to each well.
# 5. Plates were incubated at room temperature for 15 min with a stainless-steel lid in place.
# 6. Luminescence readings were taken using PHERAstar (BMG Labtech). […]
# [1] = measured here: PEO1 parental Z-AUC
Compound,Z-AUC,Z-AUC [1],Z-AUC (measured here: PEO4 Z-AUC)
Nc1ncnc2c1ncn2[C@@H]1O[C@H](CO)C[C@H]1O,1.48 (inactive),0.932,0.673
C[C@H]1COCCN1c1cc(C2(S(=O)(=O)C3CC3)CC2)nc(-c2ccc(NC(=S)NCCO)cc2)n1,-1.32 (inactive),-1.07,-1.96
NC1CCCN(c2c(/C=C3\SC(=O)NC3=O)cccc2-c2ccccc2)C1 (configuration not stated),-0.874 (inactive),-0.352,-1.12
C[C@@H]1N=C(N)NC(N(C)C)=N1,1.33 (inactive),1.06,1.03
O=C(NOCCO)c1cc(CN2OCCCC2=O)c(F)c(F)c1Nc1ccc(I)cc1F,-1.18 (inactive),-0.961,-1.01
O=C(NOCCO)c1ccc2cncn2c1Nc1ccc(I)cc1F,1.17 (inactive),0.484,0.455
CC1(C)CC[C@]2(C(=O)O)CC[C@]3(C)C(=CC[C@@H]4[C@@]5(C)C[C@@H](O)[C@H](O)C(C)(C)[C@@H]5CC[C@]43C)[C@@H]2C1,1.45 (inactive),0.722,0.511
CN1CCC(c2c(O)cc(O)c3c(=O)cc(-c4ccccc4Cl)oc23)C1CO (configuration not stated),-0.419 (inactive),-1.06,-0.725
CC(C)C(N)C(=O)OCC(CO)OCn1cnc2c(=O)[nH]c(N)nc21 (configuration not stated),0.614 (inactive),1.06,1.36
CC(C)=CCC/C(C)=C/CC/C(C)=C/CSc1ccccc1C(=O)O,0.993 (inactive),0.837,0.897
COCCNCc1ccc(-c2cc3nccc(Oc4ccc(NC(=S)NC(=O)Cc5ccc(F)cc5)cc4F)c3s2)nc1,0.225 (inactive),-0.316,0.00247
O=C(Nc1cc(Oc2cc(F)c(NC(=O)C3(C(=O)Nc4ccc(F)cc4)CC3)cc2F)ccn1)C1CC1,-0.419 (inactive),0.97,-0.43
C/C=C/CC(C)C(O)C1C(=O)NC(CC)C(=O)N(C)CC(=O)N(C)C(CC(C)C)C(=O)NC(C(C)C)C(=O)N(C)C(CC(C)C)C(=O)NC(C)C(=O)NC(C)C(=O)N(C)C(CC(C)C)C(=O)N(C)C(CC(C)C)C(=O)N(C)C(C(C)C)C(=O)N1C (configuration not stated),-0.474 (inactive),0.643,0.0499
CNc1ncc2cc(-c3cc(NC(=O)NCCC(C)(C)C)c(F)cc3C)c(C)nc2n1,-1.04 (inactive),-0.267,-0.215
